Source: PubChem BioAssay (NCI)
Where “and” joins values, the source holds several entries; their conditions need not be identical. Equal values may be shown once. About 83,000 compounds went through this panel and 20% of them were active in at least one assay; those are over-represented in the sample as a whole.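 Interpretation: 100, growth as untreated; towards 0, rising growth inhibition; 0, no net growth; 0 to -100, cell death. Compounds scoring below 10 were considered active.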 Calls of active or inactive are those of the source.

Tested on: HL-60(TB) leukemia
Assay: NCI-60 one-dose screen, 48 h (100 = growth as untreated, 0 = no growth, -100 = all killed)
Details: 10 µM unless noted

Row | Structure (SMILES) | growth
1 | O=c1oc2c(cnc3ccccc32)cc1-c1ccsc1 | 96.7% (inactive)
2 | COc1ccc(Nc2cc(Cl)ccc2C(=O)O)cn1 | 96.3% (inactive)
3 | CCOC(=O)NC(/C=C/c1ccccc1)NC(=O)OCC | 103% (inactive)
4 | Cc1ccc(-c2nc3ccc(Cl)cc3c(=O)n2N2C(=O)CSC2c2ccccc2Cl)cc1 (stereo not given) | 97.1% (inactive)
5 | CCCCC1C(=O)N(c2ccccc2)N(c2ccccc2)C1=O | 102% (inactive)
6 | COc1ccc(-c2cnc(-c3ccc(F)cc3)[nH]2)cc1 | 74.9% (inactive)
7 | COc1ccc2c(c1)C1(C(=O)N2)C(C#N)=C(c2ccccc2)Nc2c1c(-c1ccccc1)nn2-c1ccccc1 (stereo not given) | 3.96% (active)
8 | COc1nc2ccccc2s1 | 94.5% (inactive)
9 | CC1(C)CCC(S(=O)(=O)c2ccc3c(c2)/C(=N\O)c2cc(S(=O)(=O)N4CCC(O)(c5cccc(C(F)(F)F)c5)CC4)ccc2-3)CC1 | -67.5% (active)
10 | CCCCCC(=O)Oc1ccc(/C(=C(\C)c2ccc(OC)cc2)c2ccc(OCCN3CCCCC3)cc2)cc1 | 42.7% (inactive)
11 | NC(=S)c1csc(CCNC(=O)c2ccccc2)n1 | 89% (inactive)
12 | O=C1/C=C/[C@@H](O)[C@@H]2C[C@@H](O)C[C@H]2/C=C/CCCCO1 | -22.8% (active)
13 | O=C1c2ccc3c4c5ccc(c24)C(=O)N1CCCOCCCCOCCCNCc1ccc(cc1)CNCCCOCCCCOCCCN(C3=O)C5=O | -61.1% (active)
14 | O=[N+]([O-])c1ccc(C2N(Cc3ccc(Cl)cc3)CCN2Cc2ccc(Cl)cc2)cc1 | 86.9% (inactive)
15 | CC(C)c1cc(CNc2nc(Nc3cc(C4CC4)[nH]n3)cc(N3CCN(C)CC3)n2)on1 | -32.9% (active)
16 | O=C(O)c1[nH]c(=O)[nH]c(=O)c1[N+](=O)[O-] | 127% (inactive)
17 | O=C(Nc1cccc(-n2ccc3c(NC(=O)c4ccccc4)nccc32)c1)c1cccc(C(F)(F)F)c1 | 0.531% (active)
18 | Cc1cc(Cl)ccc1NC(=O)c1cc2ccccc2cc1O | 1.45% (active)
19 | CC(=O)OC[C@]12CCC(C)(C)C[C@H]1[C@@]1(O)[C@H](O)C[C@@H]3[C@@]4(C)CCCNC(C)(C)[C@@H]4CC[C@@]3(C)[C@]1(C)CC2 | 105% (inactive)
20 | Cc1nc2ncccc2nc1Nc1ccc(S(=O)(=O)Nc2ccccn2)cc1 | 100% (inactive)

Row | Structure (SMILES) | growth
21 | COc1cc([C@@H]2c3cc4c(cc3[C@H](O)[C@H]3COC(=O)[C@@H]23)OCO4)cc(OC)c1OC | -34.9% (active) and -61% (active)
22 | C=C[C@@H]1C[C@@H]2Cc3cc(Cl)ccc3N1O2 | 13.8% (inactive)
23 | O=C(N/N=C/c1cc(Cl)ccc1O)C(=O)N/N=C/c1cc(Cl)ccc1O | 46.1% (inactive)
24 | O=c1[nH]cc(Cl)cc1O | 75.9% (inactive)
25 | CCN(CC)CCOC(=O)c1cccnc1 | 101% (inactive)
26 | O=C1CC(N2C(=O)/C(=C/C(Cl)=C\c3ccc([N+](=O)[O-])cc3)SC2=S)C(=O)N1c1ccc(Cl)cc1 (stereo not given) | 21.3% (inactive)
27 | O=C1C(=O)c2ccccc2C(O)=C1CCCc1ccc(C2CCCC2)cc1 | 20.6% (inactive)
28 | CC(C)NC1CCC(Nc2ccnc3cc(Cl)ccc23)CC1 (stereo not given) | 57.9% (inactive)
29 | CCN(CC)CCOc1ccc(-c2c(-c3ccccc3)c(=O)oc3ccccc23)cc1 | 107% (inactive)
30 | COc1cc(/C=C2\C(=O)N(Cc3ccc(Cl)cc3)c3ccccc32)cc(OC)c1OC | -13.5% (active)
31 | Cc1oc2c(C(=O)N/N=C\c3ccc(O)cc3O)c[nH]c2c1C | -9.06% (active)
32 | CCC1=C[C@@H]2CN(C1)Cc1c([nH]c3ccccc13)[C@@](C(=O)OC)(c1cc3c(cc1OC)N(C)[C@H]1[C@@](O)(C(=O)OC)[C@H](OC(C)=O)[C@]4(CC)[C@@H]5C[C@@H]5CN5CC[C@]31[C@@H]54)C2 | -57.3% (active)
33 | N#Cc1c(Nc2ccccc2)nn2cc(-c3nc4ccccc4s3)c(N)nc12 | 100% (inactive)
34 | O=[N+]([O-])c1ccc(N/N=C\c2cc(Br)ccc2O)nc1 | 11.7% (inactive) and -8.74% (active)
35 | Cc1ccn2cc(Cc3cc(=O)oc4c3ccc3ccccc34)c(=O)nc2c1 | 86.1% (inactive)
36 | CC1SC(=S)N(c2ccc(Cl)cc2)C1=O (stereo not given) | 82.7% (inactive) and 98.2% (inactive)
37 | Cn1cnc2c(N3CCN(C(=O)OCc4ccc5c(Cl)cc(Cl)c(O)c5n4)CC3)nc(Cl)nc21 | 66% (inactive)
38 | Cc1ccc(NC2=CC(=O)C(=O)c3ccccc32)c(C)c1 | 38% (inactive)
39 | COc1ccc(/C=C/C(=O)c2cc(OC)c(OC)c(OC)c2)cc1OCc1cn(Cc2ccc(F)cc2)nn1 | 69.4% (inactive)
40 | CCN(CC)CCNc1cc(-c2cccc(OC(F)(F)F)c2)nc2ccc(N3CCCC3)cc12 | -55.4% (active) and -26.1% (active) and 12.6% (inactive)
